Assay outcomes from PubChem BioAssay.
PostGolgi yeast: growth inhibition of a yeast mutant, post-Golgi transport screen; inhibition, % at 10 µM; hit rate 0.9% among 98,000; post-Golgi transport phenotypic cell assay;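 further: yeast cells grown in 1536-well plates; yeast grown about 18 h at 30C before absorbance read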
CYP2C19 act: cytochrome P450 2C19 (human) activation | P33261 | recombinant CYP2C19, luciferin-H EGE luminescence; hits give high values; 0 = fully inhibited enzyme, 1 = untreated enzyme | activation factor at 5 µM | 96,000 tested, under 10 active | AID 1025;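 active means activation factor of at least 2 at 5 µM in the primary screen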;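 further: 0 = wells with 2.5 mM tranylcypromine and 1 = vehicle-only wells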
PostGolgi ctrl: growth of the yeast control strain, post-Golgi counter-screen; hit rate 5% among 98,000; inhibition, % at 10 µM; efflux-deficient yeast background strain, growth absorbance A615, 16 h
CYP2C9 activ: increases human cytochrome P450 2C9 activity. P11712. recombinant CYP2C9, luciferin-H conversion, luminescence; hits give high values; factor 1 = untreated enzyme, 0 = blocked. activation factor at 5 µM. hit rate 1.4% among 96,000. AID 1024;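 active means activation factor of 2 or more for CYP2C9 at a 5 µM dose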;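 further: 0 = sulfaphenazole-blocked wells and 1 = vehicle-only wells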
Target sequence (P11712 whole entry, looked up): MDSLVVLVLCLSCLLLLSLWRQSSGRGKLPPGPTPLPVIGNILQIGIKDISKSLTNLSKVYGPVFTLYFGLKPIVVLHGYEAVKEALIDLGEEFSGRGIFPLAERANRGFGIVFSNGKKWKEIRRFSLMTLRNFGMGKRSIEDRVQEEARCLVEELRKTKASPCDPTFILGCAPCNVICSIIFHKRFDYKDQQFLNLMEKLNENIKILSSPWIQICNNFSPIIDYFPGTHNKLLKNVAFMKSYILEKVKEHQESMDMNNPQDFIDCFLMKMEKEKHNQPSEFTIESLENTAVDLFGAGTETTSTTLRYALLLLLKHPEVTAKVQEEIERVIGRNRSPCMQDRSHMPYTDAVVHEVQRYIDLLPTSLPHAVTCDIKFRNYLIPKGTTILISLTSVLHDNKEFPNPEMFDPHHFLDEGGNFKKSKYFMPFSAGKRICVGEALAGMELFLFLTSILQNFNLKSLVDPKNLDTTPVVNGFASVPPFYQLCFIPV
CYP2C19 inh: inhibitors of human CYP2C19; P33261; CYP2C19 Supersomes, luciferin-H EGE luminescence, 30 min; inhibition, % at 5 µM; hit rate 21% among 96,000; AID 778;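 active means CYP2C19 inhibition above a set limit at 5 µM in the primary screen, cut at about 50% in these data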;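 further: plate controls were negative control wells for no effect and 2.5 mM tranylcypromine positive control for full effect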
CYP2C9 inh: human CYP2C9 inhibition; P11712; CYP2C9 Supersomes, luciferin-H conversion, luminescence; inhibition, % at 5 µM; hit rate 20% among 96,000; AID 777;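 active means blocking of liver enzyme CYP2C9 beyond about 50% at 5 µM, limit read from the data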
Active calls of the source: *; x = not tested or not shown. Most compounds without a hit are left out; they make up all but 32% or so of the library. Unless noted, no stated cut-off is given here; in the data, active means inhibition above about 30%; inactive means the rest.

SMILES	PostGolgi yeast	CYP2C19 act	PostGolgi ctrl	CYP2C9 activ	CYP2C19 inh	CYP2C9 inh
Cc1cc(C(=O)NCc2cc(C(=O)O)oc2C)c(C)o1	5.0	1.1	-0.3	1	-5.5	1.0
COc1cc(C2CC(=O)c3c([nH]c(C(=O)OCCOC(C)C)c3C)C2)cc(OC)c1OC (centres undefined)	-1.2	0.7	15.5	0.2	33.9	79.1*
Cc1nnc(NC(=O)CSc2nnnn2Cc2ccccc2)s1	-10.2	1	1.0	0.1	-1.6	85.9*
Cc1ccc(C(=O)c2coc3ccc(O)c(CN4CCN(C)CC4)c23)cc1	2.8	0.2	12.7	1.1	78.5*	-11.3
Cc1ccc2c(c1)NCCO2	-9.0	0.8	7.9	1.1	15.7	-8.4
c1cn2c(NC3CCCC3)c(-c3ccc(N4CCOCC4)cc3)nc2cn1	-0.8	0	3.9	0	95.1*	97.6*
Cc1cnc(NC(=O)CSc2nnc(-c3ccncc3)n2C2CCCCC2)s1	19.5	0.2	6.8	0.6	76.5*	44.3
COc1ccc(-c2nc(NC(=O)Cn3ccc(C(F)(F)F)n3)sc2C)cc1	-8.4	0.4	19.8	0.6	57.4*	39.8
CCc1n[nH]c2c1C(=O)CC(C)(C)C2	10.7	0.9	23.5	1	11.7	-4.4
CCc1nnc(NC(=O)COC(=O)CN2C(=O)c3ccccc3C2=O)s1	4.7	1	9.8	1	-4.0	-3.8
CC(/C=N/NC(=O)c1ccncc1)=C\c1ccc(C(C)C)cc1	30.4*	0.8	35.2*	0.9	22.4	8.7
O=C(C1CCN(S(=O)(=O)c2cccc3cccnc23)CC1)N1CCN(c2ccccn2)CC1	-4.8	0.9	2.0	0.5	7.1	48.5
COCCSc1ccccc1C(=O)N1CCN(Cc2ccc3c(c2)OCO3)CC1	-4.4	0.9	6.8	0.8	11.7	19.2
CC(C)CCn1c(=O)c2ccccc2c2ccccc2c1=O	3.1	0.1	21.8	0.2	86.2*	80.0*
COc1ccc(C2=NO[C@@H]3C(=O)N(c4ccc(C)cc4C)C(=O)[C@H]23)cc1OC	-1.0	1	-2.6	1	-0.9	0.0
CC(C)(C)C1CCc2onc(C(=O)NC3CCCC3)c2C1 (centres undefined)	3.4	0.8	10.3	0.9	20.7	10.8
Cc1ccc(S(=O)(=O)Nc2ccc(S(=O)(=O)N3CCCC3)cc2)cc1	-0.2	0.3	0.1	0	68.3*	97.7*
COc1ccccc1NC(=O)CSc1nc2ccccc2cc1Cc1ccccc1	0.2	0	7.6	0.4	99.1*	55.2*
CCOc1ccc(-n2cc(C(=O)Nc3ccc(Cl)cn3)c3cc(OC)c(OC)cc3c2=O)cc1	3.4	1.2	3.2	1.1	-19.9	-7.0
Cn1c(C(=O)NC2CCCCC2)cc2c(=O)n(C)c3ccccc3c21	2.4	0.9	9.3	1.6	7.1	-59.7
CCCn1c2c(c(O)c(C(=O)Nc3ccc(OCC)cc3)c1=O)CCCC2	0.9	1	7.4	0.5	-1.8	52.4*
CCOc1cc(/C=C2\N=C(SCC)SC2=O)cc([N+](=O)[O-])c1OC(C)=O	4.4	1.1	19.9	0.3	-8.4	71.7*
Cc1sc(-c2ccccn2)nc1OC(=O)c1cccc(Cl)c1Cl	12.8	1	-0.1	0.3	-2.2	71.8*
CC(C)c1ccc(OC(=O)NCCO)cc1	5.2	0.5	7.7	1.1	49.3	-10.0
Cc1ccc(NC(=S)NCc2ccc3c(c2)OCO3)c(C)c1	-0.5	0.1	4.2	0.7	90.1*	29.0
SMILES	PostGolgi yeast	CYP2C19 act	PostGolgi ctrl	CYP2C9 activ	CYP2C19 inh	CYP2C9 inh
CCCCN(CC)C(=O)c1cccc(Cl)c1	0.8	0.3	4.8	0.8	70.8*	17.9
CSc1ccc(/C=N/n2nnnc2N)cc1	7.8	0.7	1.0	1	26.6	-2.2
COC(=O)CN(C(=O)CSc1nnc(-c2cccc(OC)c2)o1)c1ccc(OC)cc1	-1.3	0.7	4.4	0.4	34.7	60.1*
CC#CCN(CC#CC)S(=O)(=O)c1ccc(-n2cnnn2)c(OC)c1	22.4	0.2	4.0	0.9	83.8*	12.9
O=C(N/N=C/c1ccc(Br)o1)/C(=C/c1ccc([N+](=O)[O-])cc1)NC(=O)c1ccccc1	4.6	0.5	11.2	0.8	52.3*	24.2
COC(=O)N1CC(c2ccccc2)CC1=O (centres undefined)	-5.5	0.6	7.2	0.8	35.2	20.4
CCc1cccc2c(C(=O)COC(=O)c3nn(C)c(=O)c4ccccc34)c[nH]c12	2.0	0.1	16.7	0.1	94.4*	87.5*
O=C1S/C(=C/c2ccc(N3CCOCC3)o2)C(=O)N1Cc1ccc(F)cc1	0.5	0.8	1.2	1	24.6	-0.3
O=C(NCc1ccccc1)NS(=O)(=O)c1ccccc1Cl	30.4*	1.2	-3.9	0.6	-17.9	37.0
COc1cc(S(=O)(=O)N(Cc2ccc(C)cc2)Cc2ccco2)ccc1-n1cnnn1	6.3	0.4	8.0	0.5	63.6*	53.1*
Cc1nc(N2CCOCC2)c2cc(-c3ccccc3)sc2n1	3.6	0.7	-1.4	0.6	34.0	44.2
O=C(CSc1ccccc1)Nc1ccccc1C(=O)O	17.8	1	2.8	0.7	1.3	33.3
Cc1cc(-n2c(C)cc(C(=O)CSc3nnnn3-c3ccccc3)c2C)no1	-3.1	0.6	20.0	0.8	42.9	23.0
O=C(/C=C/c1ccccc1)N1CCN(c2cccc(Cl)n2)CC1	-11.3	0.7	13.5	0.5	25.3	45.5
O=C(OCCOCCN=C1NS(=O)(=O)c2ccccc21)C1CC(=O)N(c2ccccc2)C1 (centres undefined)	-0.6	0.9	3.0	0.7	9.9	25.7
CCC(Oc1nc2ccccc2nc1-c1ccccc1NC(C)=O)C(=O)c1ccccc1 (centres undefined)	-6.3	1	12.5	0.5	-4.4	53.3*
CC(C)Oc1ccc(N2CC(C(=O)Nc3ccc4c(c3)OCO4)CC2=O)cc1 (centres undefined)	-0.7	1	0.6	0.8	-2.2	21.0
COc1ccc2c(c1)C(C)CC(C)(C)N2C(=O)CSc1nc2ccccc2s1 (centres undefined)	-5.7	0.3	17.4	0.5	71.3*	53.5*
Cc1cccc(/C=C/C(=O)c2cc(Br)ccc(=O)c2O)c1	-0.6	0.9	0.4	0.8	8.4	22.3
Cc1ccc(OCC(=O)Nc2ccc(N3CCCC3)cc2)cc1C	-6.5	1.1	-1.8	1.1	-13.2	-12.4
CC1CN(Cc2cc(=O)[nH]c(C(C)C)n2)CC(C)O1 (centres undefined)	6.5	0.9	3.9	0.8	10.3	20.1
N#Cc1c(-c2ccccc2)nc2n(c1=O)CCS2	-5.5	0.8	-0.4	1.1	20.5	-12.1
OC(CN(c1ccccc1)c1ccccc1)Cn1cnc2ccccc21 (centres undefined)	-0.9	0	31.9*	0	95.7*	97.6*
Cc1nc2ncnn2c(C)c1CCC(=O)NCc1ccc2c(c1)OCO2	0.7	1	18.2	1	-3.6	1.5
O=C(Nc1ccc(Cl)cc1)C1CCCN(S(=O)(=O)c2cnc[nH]2)C1 (centres undefined)	-8.4	0.1	-1.2	0.1	89.7*	87.9*
